Compounds with a hit are over-represented: about 6% of the library has one in this group of screens.
VDR inh = blocks the human vitamin D receptor. Potency, µM, inactives show max response, negative = inhibition, usual class: inhibitors. 400,000 tested, 0.93% active. P11473. VDR-SRC2-3 peptide fluorescence polarization, 2 h. AID 504847
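Signal is fluorescence polarization, reporting how far test compounds block the interaction of VDR with the SRC2-3 coregulator peptide after a 2 h room-temperature incubation.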
Tau fluor cs = counter-screen for tau fibril formation inhibitors; tau K18 P301L Alexa594 fluorescence, heparin fibrillization; Potency, µM (highest dose often 57.7 µM), without a hit: at the top dose activity change, negative = decrease; 280,000 tested, 0.93% active; AID 1463; also: nearly all actives have a fitted effect of over 55% in size
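Human tau K18 P301L (15 uM unlabeled, 0.24 uM Alexa 594-labeled) in 100 mM sodium acetate pH 7 with 20 uM heparin, 6 hr at 37 C. ThT 30 uM added, 1 hr ambient; Alexa 594 FP and total fluorescence read at 555/632 nm.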
PLK1 PBD inh = blocks phosphopeptide binding to human PLK1 polo-box domain. P53350. Plk1 PBD binding of FITC phosphopeptide, fluorescence polarization. Potency, µM, inactives show max response, negative = inhibition, actives largely listed as inhibitors. 360,000 tested, 2.8% active. AID 720504; also: series mostly up to about 57 µM; nearly all actives have a fitted effect of over 65% in size
Target sequence (P53350 whole entry, looked up, the tested form may be a part): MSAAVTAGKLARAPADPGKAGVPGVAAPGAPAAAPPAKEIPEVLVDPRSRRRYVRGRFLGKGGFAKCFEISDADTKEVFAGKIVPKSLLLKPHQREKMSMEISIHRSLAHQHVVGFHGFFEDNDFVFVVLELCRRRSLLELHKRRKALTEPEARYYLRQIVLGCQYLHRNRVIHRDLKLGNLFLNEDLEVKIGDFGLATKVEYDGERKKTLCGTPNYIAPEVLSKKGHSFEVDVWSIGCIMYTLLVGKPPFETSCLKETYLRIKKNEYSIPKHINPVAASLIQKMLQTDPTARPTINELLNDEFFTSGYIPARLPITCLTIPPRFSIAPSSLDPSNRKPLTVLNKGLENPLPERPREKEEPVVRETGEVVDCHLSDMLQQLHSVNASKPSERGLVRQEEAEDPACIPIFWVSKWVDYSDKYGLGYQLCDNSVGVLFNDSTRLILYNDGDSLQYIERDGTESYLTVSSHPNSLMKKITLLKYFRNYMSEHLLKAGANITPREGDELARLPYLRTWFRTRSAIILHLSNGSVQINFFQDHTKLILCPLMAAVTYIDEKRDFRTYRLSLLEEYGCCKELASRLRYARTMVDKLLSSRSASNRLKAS
Sfp inh = inhibitors of Bacillus subtilis Sfp phosphopantetheinyl transferase; 310,000 tested, 3.5% active; Potency, µM, without a hit: largest response in the series, negative = inhibition, actives largely listed as inhibitors; AID 1490; Biochemical Sfp PPTase activity, qHTS;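 also: the enzyme is Sfp with the accession as filed and its product quenches rhodamine fluorescence; 0% = enzyme reaction without inhibitor and -100% = no enzyme wells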
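Buffer: 50 mM Hepes-Na pH 7.6, 10 mM MgCl2, 0.01% Nonidet P-40, 0.01% BSA. Enzyme 15 nM, pre-exposed to compound 15 min; substrates then added and fluorescence change tracked over 30 min.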
Tau ThT inhib = blocks human tau fibril formation measured by thioflavin T | recombinant tau K18 P301L (four-repeat tau fragment), heparin-induced fibrillization, ThT fluorescence | Potency, µM (series often up to 57.4 µM), without a hit: top-dose activity, negative = inhibition, hits mostly inhibitors | 270,000 tested, 2.1% active; also: nearly all actives have a fitted effect of over 55% in size
Target sequence (P10636 561-689 P618L limits assumed): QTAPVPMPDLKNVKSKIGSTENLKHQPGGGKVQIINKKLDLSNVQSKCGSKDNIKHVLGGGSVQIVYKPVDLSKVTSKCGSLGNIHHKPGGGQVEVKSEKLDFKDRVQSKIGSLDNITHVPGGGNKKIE
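In this qHTS, human K18 P301L tau is incubated with compound and heparin for 6 hr at 37 C, and Thioflavin T fluorescence then reports fibril load.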
Tau fibril FP = tau fibrillization inhibition (FP); AID 1468; Potency, µM (highest dose often 57.7 µM), for the others: at the top dose activity, negative = inhibition, usual class: inhibitors; K18 P301L tau heparin fibrillization, Alexa594 FP, 6 h; 280,000 tested, 0.39% active; P10636; also: nearly all actives have a fitted effect of over 55% in size
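Human K18 P301L fragment (15 uM unlabeled plus 0.24 uM Alexa 594-labeled) in 100 mM sodium acetate pH 7 with compound, aggregation induced by 20 uM heparin for 6 hr at 37 C. ThT (30 uM) added for 1 hr, then Alexa 594 FP read.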
An asterisk follows results filed as active; ? = inconclusive; . = no result given; [ ] = dose if it differs, or a comment. Calls follow the shape of the dose curve; as a rule, active = well fitted curve in the direction sought with a large enough effect; inconclusive = small, poorly fitted or top-dose-only effect, or another doubt; inactive = no such curve, though single readings can be large; an effect the other way counts as inactive or inconclusive. Unless noted, % is scaled to controls: 0 for no effect and ±100 for the full control effect; potency is read from the fitted curve at half-maximal effect.

SMILES | VDR inh | Tau fluor cs | PLK1 PBD inh | Sfp inh | Tau ThT inhib | Tau fibril FP
O=C(/C=C/c1ccc([N+](=O)[O-])cc1)Nc1cccc(S(=O)(=O)NC2=NCCCCC2)c1 | -16.4% | . | 2.0% | . | . | .
NC(=O)C1O[C@@H](O)[C@H](O)[C@@H](O)[C@H]1O (stereo not given in full) | 4.6% | . | . | 15.5% | . | .
NC(=O)c1ccsc1NC(=O)CSc1nnc(NC2CC2)s1 | -14.3% | . | -8.4% | . | . | .
OC[C@@H]1[C@@H](c2ccc(Cl)cc2)C(c2cccc(Cl)c2)=NN1c1ccccc1 | -21.6% | 11.2µM*[quencher] | -12.4% | 37.9% | ? | ?
C[C@@H]1C(c2cccc(Cl)c2)=NN(c2ccc(Br)cc2)[C@H]1C(=O)N1CCOC1=O | -2.3% | 14.1µM*[quencher] | -0.8% | 14.9% | ? | -6.7%
CN(C)c1ccc(N/C=C/C(=O)c2ccccc2)cc1 | 79.4µM* | ? | 8.6% | 20µM* | 1.78µM* | -18.1%
Cc1[nH]c(=S)c(C#N)c(C)c1CCC#N | 18.0% | 7.4% | ? | 17.8µM* | . | 4.3%
Cc1nc(N2CCN(Cc3ccc4c(c3)OCO4)CC2)[nH]c(=O)c1C | -13.8% | . | -0.9% | 9.6% | . | .
CCSc1ccc(-c2cccc([N+](=O)[O-])c2)nn1 | 16.1% | -12.1% | -6.7% | -8.9% | ? | -3.4%
N#Cc1nc(N2CCCC2)nc(N(c2ccccc2)c2ccccc2)n1 | -13.4% | . | . | . | . | .
Cc1cccc(-n2c3c(cc(-c4nc(-c5ccc(Cl)cc5)cs4)c2=O)C(=O)CC(C)(C)C3)c1 | -10.9% | -6.9% | . | . | 3.0% | -11.3%
C/C(=N/NC(=O)c1cc(-c2cccc([N+](=O)[O-])c2)n[nH]1)c1cccc(O)c1 | -9.5% | -18.5% | -9.3% | 6.3% | ? | -2.3%
CCN(Cc1ccccc1)c1ccc(/C=N/NS(=O)(=O)c2ccc(C)c([N+](=O)[O-])c2)cc1 | ? | 7.08µM*[quencher] | 23.8µM* | ? | ? | ?
Cc1ccc(N2CCN(C(=O)c3cccs3)CC2)cc1C | 8.8% | . | -15.8% | 50.1µM* | . | .
O=C(C[n+]1cc(-c2ccc(Cl)c(Cl)c2)n2c1CCC2)N1c2ccccc2Sc2ccccc21 | -3.5% | ? | 1.4% | 44.7µM* | ? | -14.4%
Cc1ccc(CNC(=O)CCS(=O)(=O)c2cc(Br)cc3c2N(C(=O)C2CC2)CC3)o1 | -6.5% | 1.2% | -20.0% | 10µM* | 0.6% | 0.0%
Cc1ccc(-c2nnc(Nc3ccc(C(N)=O)cc3)c3ccccc23)cc1S(=O)(=O)N1CCCCC1 | -3.9% | ? | . | . | -7.3% | 28.2µM*
COc1cc(Cl)c(S(=O)(=O)NCCc2c(C)[nH]c3c(C)cccc23)cc1Cl | 4.1% | 15.8µM*[quencher] | . | . | ? | 21.7%
COc1ccc(C(=O)Nc2ccnn2C2CCN(Cc3ccccn3)CC2)cc1 | 0.3% | . | -17.0% | -2.3% | . | .
Cc1nnc(NC(=O)C2CCCO2)s1 (stereo not given) | 5.4% | -7.3% | ? | -6.3% | -10.8% | -3.8%
COc1ccc2c(c1)-c1nc(/N=C/c3cccc(OC)c3O)sc1CC2 | 7.7% | 2.7% | -11.5% | -1.5% | 6.4% | -1.5%
CC(=O)Nc1ccc(NC(=O)c2ccc(-c3ccc([N+](=O)[O-])cc3)o2)cc1 | 18.8% | . | -12.4% | -12.7% | . | .
Cc1ccc(S(=O)(=O)c2nc(S(=O)(=O)CCO)sc2N2CCOCC2)cc1 | -18.3% | . | 29.9µM* | 6.9% | . | .
Cc1ccc(C(=O)Nc2ccccc2Cl)cc1 | 6.8% | . | -2.0% | 17.4% | . | .
CCCCn1c(-c2ccc(OC)cc2)nc2c(=O)n(C)c(=O)[nH]c21 | 50.1µM* | . | ? | -1.0% | . | .
SMILES | VDR inh | Tau fluor cs | PLK1 PBD inh | Sfp inh | Tau ThT inhib | Tau fibril FP
O=C(NCc1ccc(F)cc1)c1cccc2c1C(=O)c1ccc(N3CCC(Cc4ccccc4)CC3)cc1S2(=O)=O | -15.2% | . | ? | . | . | .
COc1ccc(CNS(=O)(=O)c2ccc(F)cc2Br)cc1 | 25.3% | . | -19.4% | . | . | .
N#CC(c1ccc(Cl)cc1)c1c(Cl)cc(-n2ncc(=O)[nH]c2=O)cc1Cl (stereo not given) | 28.2µM* | . | . | -8.6% | . | .
COc1cc(-c2nnc(SCC(=O)c3cc(C)n(CC4CCCO4)c3C)o2)cc(OC)c1OC (stereo not given) | -9.9% | -10.9% | -7.6% | 89.1µM* | ? | 7.9%
C=CCSc1nc2c(c(=O)[nH]1)C(c1ccccc1)C(C#N)=C(N)O2 (stereo not given) | 16.4% | -7.4% | 0.3% | 6.1% | -4.5% | 1.8%
O=C1CCN(CCc2ccccc2)CCN1C(CSc1ccc(Br)cc1)c1ccccc1 (stereo not given) | -6.4% | . | . | 14.4% | . | .
Oc1c(Br)cc(Br)cc1C=Nc1ccc2c(c1)OCO2 | 3.4% | -7.2% | -14.9% | -3.6% | 20µM* | ?
Cc1ccc2nc3cc([N+](=O)[O-])cc([N+](=O)[O-])c3cc2c1 | -20.5% | ? | 0.947µM* | 9.7% | 3.16µM* | ?
CCC(=O)Nc1ccc(C(=O)N/N=C/c2c(C)[nH]c3ccccc23)cc1 | -4.8% | ? | ? | -3.5% | 11.2µM* | ?
CC(=O)c1sc2c(c1C)c(=O)n(-c1ccc(Cl)cc1)c(=O)n2Cc1cc(=O)n2cc(Cl)ccc2n1 | -2.3% | -9.1% | . | . | -7.0% | -0.9%
CCOc1cc(/C=C2\N=C(SC)SC2=O)cc([N+](=O)[O-])c1OC(C)=O | -7.6% | ? | ? | ? | 3.55µM* | -11.0%
CCNC(=O)C1(C)CCN(C(=O)c2c(F)ccc(C)c2F)C1 (stereo not given) | . | . | -2.1% | . | . | .
Oc1ccc2ccccc2c1C1Nc2cccc3cccc(c23)N1 | -10.9% | 14.1µM*[quencher] | -8.6% | -8.8% | 28.2µM* | -1.5%
CCOC(=O)c1cccc(NC(=O)c2cc3ccccc3o2)c1 | -21.0% | . | -19.3% | 0.1% | . | .
Oc1c(CN2CCOCC2)ccc2ccccc12 | ? | ? | 23.8µM* | 6.3% | ? | 9.2%
CN(C)c1ccc(NC(=O)Cn2c(=O)n(Cc3ccccc3)c(=O)c3ccccc32)cc1 | -2.4% | 17.8µM*[quencher] | -0.8% | -13.3% | ? | 4.3%
Cc1nc(Nc2ccccc2Br)c2nnn(Cc3ccccc3)c2n1 | -15.5% | . | -10.2% | -22.3% | . | .
[N-]=C=C1C(=O)NC(=O)C([n+]2ccc(-c3ccncc3)cc2)C1c1ccccc1C(F)(F)F (stereo not given) | 28.2µM* | 4.5%[0.0958 µM] | ? | 50.1µM* | . | 4.8%[0.0958 µM]
O=C(CCN1C(=O)/C(=C/c2ccc(Cl)cc2)SC1=S)Nc1cccc(C(=O)O)c1 | -9.7% | . | ? | -1.2% | . | .
Cc1ccc(NC(=O)/C(C#N)=C/c2ccc(-c3ccc(Cl)c(C(=O)O)c3)o2)cc1C | -7.6% | -2.2% | . | . | 4.47µM* | -2.2%
O=C1Nc2cc(Br)ccc2C1(O)c1ccccc1O (stereo not given) | 1.7% | . | -3.8% | 4.9% | . | .

Screens: PubChem, National Center for Advancing Translational Sciences (NCATS)
